# Assays:
# Assay in all cases: DAPPL (digital affinity profiling via proximity ligation, sequencing); 10 mM Tris-HCl pH 7.5, 50 mM NaCl, 1 mM DTT, 4% glycerol, room temperature, 30 min; GST-TFs on glutathione beads, 16-mer random dsDNA library, 0.1% formaldehyde crosslink after washing; high values mean tight binding
# Conditions in all cases: protein: recombinant; tags: N-terminal GST; dsDNA, one strand shown
# [1] = biological target: T1, GABPA (Homo sapiens, UniProt Q06546 1-454)
# T1 sequence: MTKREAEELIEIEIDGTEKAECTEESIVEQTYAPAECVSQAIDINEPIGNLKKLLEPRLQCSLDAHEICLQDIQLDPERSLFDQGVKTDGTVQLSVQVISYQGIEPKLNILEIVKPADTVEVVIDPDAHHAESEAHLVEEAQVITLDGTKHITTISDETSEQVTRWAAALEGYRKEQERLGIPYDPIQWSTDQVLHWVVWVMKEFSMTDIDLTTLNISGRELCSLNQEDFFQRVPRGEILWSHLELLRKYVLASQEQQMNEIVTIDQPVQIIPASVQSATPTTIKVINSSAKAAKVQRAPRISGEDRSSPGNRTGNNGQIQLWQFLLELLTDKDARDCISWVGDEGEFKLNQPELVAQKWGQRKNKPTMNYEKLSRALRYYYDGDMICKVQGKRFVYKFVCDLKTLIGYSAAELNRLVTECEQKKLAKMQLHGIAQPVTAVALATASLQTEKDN
# How it was run: (§1)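 GST fusions of human transcription factors were expressed in yeast and captured with glutathione beads. Once given DNA barcodes and pooled alongside a tag-only sample, they were incubated for 30 min at room temperature with 200 nmole of a random double-stranded 16-mer DNA library in Tris/NaCl/DTT/glycerol buffer, then washed, crosslinked (0.1% formaldehyde), proximity-ligated, PCR-amplified and sequenced on an Illumina NextSeq500. The binding signal of each hexamer is its read frequency for a factor divided by its frequency for the tag-only sample.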
# [2] = biological target: T2, ERG (Homo sapiens, UniProt P11308 1-479)
# T2 sequence: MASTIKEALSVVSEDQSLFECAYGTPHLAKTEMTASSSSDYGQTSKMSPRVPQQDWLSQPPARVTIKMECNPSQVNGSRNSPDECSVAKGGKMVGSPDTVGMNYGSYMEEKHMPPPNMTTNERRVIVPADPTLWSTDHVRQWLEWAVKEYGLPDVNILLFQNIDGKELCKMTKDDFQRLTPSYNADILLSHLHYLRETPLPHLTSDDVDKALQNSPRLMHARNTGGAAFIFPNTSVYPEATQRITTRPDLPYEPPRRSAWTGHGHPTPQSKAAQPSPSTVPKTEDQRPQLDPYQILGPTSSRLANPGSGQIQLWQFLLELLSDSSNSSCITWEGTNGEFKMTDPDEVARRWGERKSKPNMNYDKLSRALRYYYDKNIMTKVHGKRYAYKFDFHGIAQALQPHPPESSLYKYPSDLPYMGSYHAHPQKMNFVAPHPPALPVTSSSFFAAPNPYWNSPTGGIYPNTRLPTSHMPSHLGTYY
# How it was run: as §1
# [3] = biological target: ELF1 (Homo sapiens, UniProt P32519 1-619)
# Chain of ELF1 (P32519 whole entry): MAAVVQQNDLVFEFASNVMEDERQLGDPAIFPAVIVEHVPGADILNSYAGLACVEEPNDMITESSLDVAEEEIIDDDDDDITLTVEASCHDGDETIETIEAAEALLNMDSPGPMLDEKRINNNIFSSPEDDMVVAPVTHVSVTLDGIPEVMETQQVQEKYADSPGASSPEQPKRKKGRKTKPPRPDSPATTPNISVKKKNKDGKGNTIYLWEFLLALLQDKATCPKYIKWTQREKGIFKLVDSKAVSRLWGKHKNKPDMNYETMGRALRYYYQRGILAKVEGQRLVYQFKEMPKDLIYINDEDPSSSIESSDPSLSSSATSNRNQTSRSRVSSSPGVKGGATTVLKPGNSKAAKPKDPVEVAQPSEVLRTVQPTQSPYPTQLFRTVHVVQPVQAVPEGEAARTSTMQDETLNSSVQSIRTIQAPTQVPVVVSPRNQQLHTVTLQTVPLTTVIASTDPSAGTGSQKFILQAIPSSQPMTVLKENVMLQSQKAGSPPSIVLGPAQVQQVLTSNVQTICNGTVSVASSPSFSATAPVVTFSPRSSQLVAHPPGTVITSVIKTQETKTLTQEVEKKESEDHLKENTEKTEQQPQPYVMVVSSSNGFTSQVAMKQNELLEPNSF
# How it was run: as §1
# [4] = biological target: T3, EHF (Homo sapiens, UniProt Q9NZC4 1-300)
# T3 sequence: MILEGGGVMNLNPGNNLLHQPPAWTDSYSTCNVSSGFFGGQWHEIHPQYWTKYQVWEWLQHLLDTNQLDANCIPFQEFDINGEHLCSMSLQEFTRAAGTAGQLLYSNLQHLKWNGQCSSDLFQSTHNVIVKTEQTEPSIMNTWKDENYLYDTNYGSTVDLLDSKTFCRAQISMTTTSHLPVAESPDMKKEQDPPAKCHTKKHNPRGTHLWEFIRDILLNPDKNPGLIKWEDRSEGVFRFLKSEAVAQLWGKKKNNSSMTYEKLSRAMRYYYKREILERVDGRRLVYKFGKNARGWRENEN
# How it was run: as §1
# [5] = biological target: SPIB (Homo sapiens, UniProt Q01892 1-262)
# Chain of SPIB (Q01892 whole entry): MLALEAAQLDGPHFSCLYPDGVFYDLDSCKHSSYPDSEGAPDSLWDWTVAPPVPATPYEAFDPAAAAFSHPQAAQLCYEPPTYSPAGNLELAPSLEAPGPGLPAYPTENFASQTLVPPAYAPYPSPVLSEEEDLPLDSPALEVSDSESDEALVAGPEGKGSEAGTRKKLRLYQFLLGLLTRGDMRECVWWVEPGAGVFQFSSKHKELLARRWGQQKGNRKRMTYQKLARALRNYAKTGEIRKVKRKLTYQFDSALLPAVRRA
# How it was run: as §1
# [6] = biological target: T4, ELK3 (Homo sapiens, UniProt P41970 1-407)
# T4 sequence: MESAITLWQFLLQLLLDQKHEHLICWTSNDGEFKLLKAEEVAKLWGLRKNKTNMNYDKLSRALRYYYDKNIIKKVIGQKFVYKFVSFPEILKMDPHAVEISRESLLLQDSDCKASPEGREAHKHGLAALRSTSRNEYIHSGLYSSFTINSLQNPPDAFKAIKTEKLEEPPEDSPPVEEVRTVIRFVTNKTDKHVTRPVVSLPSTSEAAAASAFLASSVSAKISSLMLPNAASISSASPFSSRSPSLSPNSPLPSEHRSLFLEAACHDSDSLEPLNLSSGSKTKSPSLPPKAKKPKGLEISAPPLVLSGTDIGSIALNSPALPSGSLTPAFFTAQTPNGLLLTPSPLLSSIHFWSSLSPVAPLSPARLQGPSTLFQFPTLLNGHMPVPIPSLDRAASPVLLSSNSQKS
# How it was run: as §1
# [7] = biological target: T5, SPIC (Homo sapiens, UniProt Q8N5J4 1-248)
# T5 sequence: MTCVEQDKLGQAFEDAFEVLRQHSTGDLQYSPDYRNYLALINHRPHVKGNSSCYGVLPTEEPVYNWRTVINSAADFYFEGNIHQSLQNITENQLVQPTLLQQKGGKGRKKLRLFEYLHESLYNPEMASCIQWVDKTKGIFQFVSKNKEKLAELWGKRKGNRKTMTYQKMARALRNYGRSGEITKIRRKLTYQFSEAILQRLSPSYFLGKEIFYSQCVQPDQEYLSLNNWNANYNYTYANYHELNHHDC
# How it was run: as §1
# [8] = biological target: ELF4 (Homo sapiens, UniProt Q99607 1-663)
# Chain of ELF4 (Q99607 whole entry): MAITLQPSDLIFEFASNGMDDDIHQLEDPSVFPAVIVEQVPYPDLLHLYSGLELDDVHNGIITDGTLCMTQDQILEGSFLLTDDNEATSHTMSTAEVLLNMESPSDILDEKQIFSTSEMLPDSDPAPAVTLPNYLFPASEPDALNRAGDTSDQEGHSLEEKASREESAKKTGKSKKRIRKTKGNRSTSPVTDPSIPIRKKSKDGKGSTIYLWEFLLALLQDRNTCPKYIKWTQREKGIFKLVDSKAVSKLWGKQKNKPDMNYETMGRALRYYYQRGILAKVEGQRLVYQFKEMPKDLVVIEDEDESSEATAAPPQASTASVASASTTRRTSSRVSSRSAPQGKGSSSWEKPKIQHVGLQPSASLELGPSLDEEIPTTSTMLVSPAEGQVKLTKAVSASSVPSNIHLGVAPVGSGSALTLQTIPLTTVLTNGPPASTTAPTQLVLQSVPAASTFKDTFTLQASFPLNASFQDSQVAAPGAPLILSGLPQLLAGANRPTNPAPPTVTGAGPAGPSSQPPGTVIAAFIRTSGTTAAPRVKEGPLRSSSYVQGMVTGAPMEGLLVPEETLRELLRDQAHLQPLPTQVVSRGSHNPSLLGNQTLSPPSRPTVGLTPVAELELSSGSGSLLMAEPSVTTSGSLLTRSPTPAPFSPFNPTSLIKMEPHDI
# How it was run: as §1
# [9] = biological target: T6, ELK4 (Homo sapiens, UniProt P28324-2 1-405)
# T6 sequence: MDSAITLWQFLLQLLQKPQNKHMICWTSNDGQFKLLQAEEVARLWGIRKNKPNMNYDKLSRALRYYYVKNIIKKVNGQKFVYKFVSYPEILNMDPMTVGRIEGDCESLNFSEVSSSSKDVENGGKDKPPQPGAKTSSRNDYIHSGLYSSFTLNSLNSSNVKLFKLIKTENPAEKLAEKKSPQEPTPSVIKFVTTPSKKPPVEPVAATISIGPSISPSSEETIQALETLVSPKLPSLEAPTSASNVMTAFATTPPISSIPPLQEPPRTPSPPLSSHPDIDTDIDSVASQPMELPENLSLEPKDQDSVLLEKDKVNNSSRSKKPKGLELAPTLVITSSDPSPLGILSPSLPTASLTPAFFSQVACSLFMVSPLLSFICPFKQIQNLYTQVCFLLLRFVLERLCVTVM
# How it was run: as §1
# [10] = biological target: T7, ELF3 (Homo sapiens, UniProt P78545 1-371)
# T7 sequence: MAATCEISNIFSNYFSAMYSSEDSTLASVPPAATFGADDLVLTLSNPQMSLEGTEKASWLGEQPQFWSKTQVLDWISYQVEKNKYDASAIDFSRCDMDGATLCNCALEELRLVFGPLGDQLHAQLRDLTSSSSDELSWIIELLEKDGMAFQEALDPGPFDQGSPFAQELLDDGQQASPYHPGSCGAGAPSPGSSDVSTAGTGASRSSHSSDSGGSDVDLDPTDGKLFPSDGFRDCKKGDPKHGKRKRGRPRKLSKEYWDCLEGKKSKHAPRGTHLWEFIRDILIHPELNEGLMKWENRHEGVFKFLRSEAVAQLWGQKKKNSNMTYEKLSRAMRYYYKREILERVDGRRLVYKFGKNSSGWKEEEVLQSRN
# How it was run: as §1
# [11] = biological target: T8, ERF (Homo sapiens, UniProt P50548 1-548)
# T8 sequence: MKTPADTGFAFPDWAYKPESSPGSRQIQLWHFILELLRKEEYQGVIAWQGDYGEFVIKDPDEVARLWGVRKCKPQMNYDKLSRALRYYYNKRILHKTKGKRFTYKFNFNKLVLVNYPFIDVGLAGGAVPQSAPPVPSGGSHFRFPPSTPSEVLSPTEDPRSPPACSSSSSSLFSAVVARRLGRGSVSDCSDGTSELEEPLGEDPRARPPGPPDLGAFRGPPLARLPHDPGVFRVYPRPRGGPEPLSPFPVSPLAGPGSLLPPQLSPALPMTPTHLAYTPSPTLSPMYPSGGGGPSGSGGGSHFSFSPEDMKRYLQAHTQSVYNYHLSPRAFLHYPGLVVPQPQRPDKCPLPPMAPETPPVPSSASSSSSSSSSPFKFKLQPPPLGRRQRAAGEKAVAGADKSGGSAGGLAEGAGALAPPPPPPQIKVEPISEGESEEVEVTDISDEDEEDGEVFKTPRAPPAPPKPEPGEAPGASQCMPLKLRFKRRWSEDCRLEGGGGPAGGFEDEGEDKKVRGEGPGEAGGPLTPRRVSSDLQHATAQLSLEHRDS
# How it was run: as §1
# [12] = biological target: T9, ETV3L (Homo sapiens, UniProt Q6ZN32 1-361)
# T9 sequence: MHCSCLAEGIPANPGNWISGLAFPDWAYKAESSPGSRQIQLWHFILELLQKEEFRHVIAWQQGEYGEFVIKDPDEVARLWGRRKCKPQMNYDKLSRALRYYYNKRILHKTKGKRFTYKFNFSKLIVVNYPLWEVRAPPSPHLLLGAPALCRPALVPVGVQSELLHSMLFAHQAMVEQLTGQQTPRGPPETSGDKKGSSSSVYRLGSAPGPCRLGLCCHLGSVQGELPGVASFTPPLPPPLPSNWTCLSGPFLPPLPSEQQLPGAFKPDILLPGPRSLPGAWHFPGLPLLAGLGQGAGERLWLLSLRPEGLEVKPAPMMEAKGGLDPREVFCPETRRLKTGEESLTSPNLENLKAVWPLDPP
# How it was run: as §1
# [13] = biological target: T10, SPDEF (Homo sapiens, UniProt O95238 1-335)
# T10 sequence: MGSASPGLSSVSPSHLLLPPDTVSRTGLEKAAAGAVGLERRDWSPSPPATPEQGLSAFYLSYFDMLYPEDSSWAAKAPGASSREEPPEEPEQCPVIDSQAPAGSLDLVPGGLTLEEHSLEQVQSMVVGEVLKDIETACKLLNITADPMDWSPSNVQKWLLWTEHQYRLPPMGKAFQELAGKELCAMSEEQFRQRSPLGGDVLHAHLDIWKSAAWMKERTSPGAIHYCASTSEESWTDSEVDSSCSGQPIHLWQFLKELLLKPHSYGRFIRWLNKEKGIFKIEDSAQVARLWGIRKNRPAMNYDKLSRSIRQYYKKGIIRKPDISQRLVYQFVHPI
# How it was run: as §1
# [14] = biological target: T11, ETV7 (Homo sapiens, UniProt Q9Y603 1-341)
# T11 sequence: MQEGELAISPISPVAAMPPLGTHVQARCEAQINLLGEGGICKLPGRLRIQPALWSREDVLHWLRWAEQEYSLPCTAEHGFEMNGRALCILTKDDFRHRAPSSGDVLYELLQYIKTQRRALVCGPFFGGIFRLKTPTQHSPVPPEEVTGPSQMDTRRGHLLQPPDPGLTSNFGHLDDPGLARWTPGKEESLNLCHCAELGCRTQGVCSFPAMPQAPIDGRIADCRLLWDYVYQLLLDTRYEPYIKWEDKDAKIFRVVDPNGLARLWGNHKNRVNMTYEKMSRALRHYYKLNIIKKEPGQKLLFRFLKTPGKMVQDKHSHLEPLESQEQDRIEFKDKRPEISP
# How it was run: as §1
sequence,measurement,setting,value
CTAGCC,binding signal,[1],"1 fold enrichment (6-mer frequency, TF over GST control)"
same,binding signal,[2],"1.01 fold enrichment (6-mer frequency, TF over GST control)"
same,binding signal,[3],"1.07 fold enrichment (6-mer frequency, TF over GST control)"
same,binding signal,[4],"1 fold enrichment (6-mer frequency, TF over GST control)"
same,binding signal,[5],"1.02 fold enrichment (6-mer frequency, TF over GST control)"
same,binding signal,[6],"1.1 fold enrichment (6-mer frequency, TF over GST control)"
same,binding signal,[7],"1.08 fold enrichment (6-mer frequency, TF over GST control)"
same,binding signal,[8],"1.01 fold enrichment (6-mer frequency, TF over GST control)"
same,binding signal,[9],"1.1 fold enrichment (6-mer frequency, TF over GST control)"
same,binding signal,[10],"1.04 fold enrichment (6-mer frequency, TF over GST control)"
same,binding signal,[11],"1.13 fold enrichment (6-mer frequency, TF over GST control)"
same,binding signal,[12],"1.06 fold enrichment (6-mer frequency, TF over GST control)"
same,binding signal,[13],"1.02 fold enrichment (6-mer frequency, TF over GST control)"
same,binding signal,[14],"1.02 fold enrichment (6-mer frequency, TF over GST control)"

# — PMC7862700, “An all-to-all approach to the identification of sequence-specific readers for epigenetic DNA modifications on cytosine”
